# HIV RNase H inh-1: blocks HIV-1 RNase H cleavage of RNA/DNA duplex; inhibition, % at 10 µM; P04585; RT-RNase H RNA/DNA duplex cleavage, fluorescence; 65,000 compounds, 1.9% hits; in the data active = inhibition above about 50%
# HIV RNase H inh-2: confirmation of HIV-1 reverse transcriptase RNase H inhibitors; shares compounds with HIV RNase H inh-1; Recombinant RT RNase H, fluorescent RNA/DNA duplex cleavage; inhibition, % at 10 µM; 1,000 compounds, 39% hits; AID 651; in the data active = inhibition above about 48%
# Numbers without * were called inactive; ? = inconclusive. This excerpt belongs to a sample that is enriched for hits.
SMILES,HIV RNase H inh-1,others
O=C(c1coc(=O)c(Br)c1)N1CCOCC1,61*,HIV RNase H inh-2=48
Cc1noc(C)c1CSc1nnc2scc(-c3ccccc3)n12,63*,HIV RNase H inh-2=16
CCN1CC=C2C(C#N)=C(N)C(C#N)(C#N)C(c3cc(Cl)ccc3Cl)C2C1 (configuration not stated),-4,
O=C(CNS(=O)(=O)c1ccc(Br)s1)NCC1COc2ccccc2O1 (configuration not stated),-6,
CCCSC1=C(C#N)C(c2cc(OC)ccc2OC)CC(=O)N1 (configuration not stated),-45,
COc1ccc2[nH]cc(CCN=C3SCC(=O)N3C)c2c1,79*,HIV RNase H inh-2=24
C/C(Cl)=C/Cn1c(SCc2ccc(Cl)cc2)nc2c1c(=O)[nH]c(=O)n2C,35,
O=C(Nc1ccc(N2CCOCC2)cc1)C1CCCN(S(=O)(=O)c2cccc(C(F)(F)F)c2)C1 (configuration not stated),6,
COc1cccc(C2C3=C(CCCC3=O)Nc3nc4ccccc4n32)c1OC (configuration not stated),-13,
C=CCn1c(SCCN2CCOCC2)nc2c1c(=O)[nH]c(=O)n2C,-2,
COc1ccccc1-c1cc(C(=O)Nc2ccccc2SC)no1,-7,
CC(=O)N1CCc2cc(S(=O)(=O)CCC(=O)Nc3c(C)n(C)n(-c4ccccc4)c3=O)ccc21,0,
COC(=O)c1cc(Br)c(=O)n(-c2cc(C)on2)c1,-11,
Cc1cc(C)cc(N(CC(=O)N2CCn3c2nc2ccccc23)S(=O)(=O)c2c(C)noc2C)c1,4,
CCOc1ccc(S(=O)(=O)N2CCc3ccccc3C2)cc1,-8,
CC(=O)N1CCN(c2ccc(N=Cc3c(O)n(-c4ccc(Cl)cc4)c(=O)[nH]c3=O)cc2)CC1,12,
CCOc1ccc(N2Cc3ccccc3C2)cc1,73*,HIV RNase H inh-2=61*
c1coc(-c2nc3ccccc3nc2-c2ccco2)c1,67*,HIV RNase H inh-2=44
Cc1cccc2cc(C(c3nnnn3CC3CCCO3)N3CCCc4ccccc43)c(=O)[nH]c12 (configuration not stated),7,
CCCOc1ccc([C@@H]2C3CN(C(=O)OCC)CC=C3C(C#N)=C(N)C2(C#N)C#N)cc1OC (some centres not stated),70*,HIV RNase H inh-2=19
COc1ccc(-c2cc(C(=O)Nc3cnn(Cc4ccccc4C)c3)no2)cc1OC,87*,HIV RNase H inh-2=17
Cc1ccc(C2NC(=O)c3c(sc4c3CCN(C)C4)N2)s1 (configuration not stated),-8,
Cc1ccc(C2NC(=O)c3c(sc4c3CCN(C)C4)N2)o1 (configuration not stated),0,
CC1CC(C)CN(C(=O)CSc2nnc(-c3ccc(Cl)s3)o2)C1 (configuration not stated),15,
O=c1cc(CN2CCN(c3ccccc3)CC2)c2cc(O)c(-c3ccccc3)cc2o1,73*,HIV RNase H inh-2=69*
SMILES,HIV RNase H inh-1,others
COc1ccc(/C(O)=C2\C(=O)C(=O)N(c3cc(C)on3)C2c2cccc(OC)c2OC)cc1C (configuration not stated),1,
COC(=O)c1c(C)oc2ccc(NS(=O)(=O)c3cc(OC)ccc3OC)cc12,-4,
CN(C)c1ccc(N=Cc2c(O)n(CCC3=CCCCC3)c(=O)[nH]c2=O)cc1,58*,HIV RNase H inh-2=51*
COC(=O)C1C(=O)NC(SC)=C(C#N)C1c1ccccc1F (configuration not stated),-10,
COc1ccc(C(=O)CSc2nnc(-c3cc(C)cc(C)c3)o2)cc1,-7,
CCC(COC(=O)Nc1cccc(C)c1)NC(=O)OCC(C)C (configuration not stated),-21,
O=C(CSc1nnc(-c2cccnc2)o1)c1cc2ccccc2oc1=O,-4,
COCCn1c(C2CCCCC2)nc2sc3ccccc3c(=O)c2c1=O,0,
CC(C)CC1N=C2c3ccccc3N=C(SCc3cc(=O)n4ccccc4n3)N2C1=O (configuration not stated),-10,
Cc1occc(=O)c1OC(=O)Nc1ccccc1,-2,
CCSc1nc2sc3c(c2c2nnc(SCC(=O)NCc4ccco4)n12)CCCC3,-1,
Cc1cc2nc(-c3ccc(SCC(=O)N4CCOCC4)nc3)[nH]c2cc1C,7,
C=CCn1c(SCc2cc(=O)n3ccsc3n2)nnc1C1CCCCC1,67*,HIV RNase H inh-2=-1
N#CC1=C(N)N(c2ccccc2)C2=C(C(=O)CCC2)C1c1cccs1 (configuration not stated),35,
CCCCSc1nc2c(cnn2-c2ccc(F)cc2)c(=O)[nH]1,-4,
O=C(O)CSc1nnc(Cn2nnc3ccccc32)n1CCc1ccccc1,-18,
CC1(C)Cc2c(sc3c2C(=O)NC(c2cccnc2)N3)CO1 (configuration not stated),54*,HIV RNase H inh-2=6
CCOC(=O)NC(Nc1cc(C)ccn1)(C(F)(F)F)C(F)(F)F,-9,
Cc1cc(NC(=O)CSc2nc(C(C)C)nc3sc(C)c(C)c23)no1,-2,
Cc1nccn1-c1cc(C(C)C)c(C#N)c2nc3ccccc3n12,8,
COc1ccccc1NC(=O)C(C)NS(=O)(=O)c1ccc(Cl)cc1 (configuration not stated),-5,
COC(=O)CCCC(=O)Nc1c(F)c(F)c(F)c(F)c1F,-11,
Cc1ccc(C)c(Cn2c(=O)n(CCCC(=O)NCc3ccco3)c(=O)c3ccccc32)c1,-2,
O=C(NCc1cccs1)C1CCN(S(=O)(=O)c2cccc3nsnc23)CC1,36,
COc1ccccc1-c1nn2c(-c3ccccc3Cl)nnc2s1,-2,
SMILES,HIV RNase H inh-1,others
COC(=O)c1ccc(CSc2nc(C)nc3sc(C)c(C)c23)o1,28,
COc1ccc(-c2csc(/C(C#N)=C(\O)CSc3nccn3C)n2)cc1OC,16,
Cc1nc(SCC(=O)NCc2ccco2)c2c3c(sc2n1)CCCC3,-43,
CCOC(=O)c1ccc(NC(=O)CSc2nnnn2CCCO)cc1,-6,
O=c1[nH]cnc2scc(C3COc4ccccc4O3)c12 (configuration not stated),-14,
COc1ccc(OC)c(S(=O)(=O)Nc2ccc(O)c(Sc3ncn[nH]3)c2)c1,94*,HIV RNase H inh-2=60*
Nc1nc(N2CCN(C/C=C/c3ccccc3)CC2)nc2ccccc12,-2,
O=C(CSc1nccc2ccccc12)N1CCN(c2ccccn2)CC1,-71,
Cc1ccc(NC(=O)COC(=O)C2CC2C)c(S(=O)(=O)N2CCCCC2)c1 (configuration not stated),2,
Cc1cc(NC(=O)CSc2nnc3c4c(C)c(C)sc4ncn23)no1,-11,
Cc1c(NC(=O)CCCCCN2C(=O)C3C4C=CC(C4)C3C2=O)c(=O)n(-c2ccccc2)n1C (configuration not stated),-3,
CCOc1ccc2nc(NC(=O)C3CCCN(S(=O)(=O)c4c(C)noc4C)C3)sc2c1 (configuration not stated),-4,
CC(C)c1c(C#N)c(N)nc(SCC(=O)c2cc3ccccc3oc2=O)c1C#N,75*,HIV RNase H inh-2=33
COc1ccc(Cl)cc1C(=O)CSc1nc(N)cc(N)n1,-30,
Cc1cccc(N2CCN(S(=O)(=O)c3ccc4c(c3)n(C)c(=O)c(=O)n4C)CC2C)c1 (configuration not stated),57*,HIV RNase H inh-2=?
CCOc1ccccc1N1CSC2=C(C#N)C(c3c(OC)ccc4ccccc34)CC(=O)N2C1 (configuration not stated),73*,HIV RNase H inh-2=64*
Cc1ccc2cc3cc(C(=O)N4CCN(C(=O)c5ccco5)CC4)sc3nc2c1,55*,HIV RNase H inh-2=29
Cc1ccccc1S(=O)(=O)Cc1ccc(C(=O)NCc2cccnc2)o1,0,
O=C(CNC(=O)c1cccs1)NCCN1CCN(c2ccccc2F)CC1,0,
COc1ccc(C2C(C#N)=C(C)NC3=C2C(=O)CC(C)(C)C3)c(OC)c1 (configuration not stated),5,
COC(=O)c1c(NC(=O)c2ccco2)sc(C(=O)N2CCCC2)c1C,1,
